CYP2C19 inhib – blocks human cytochrome P450 2C19; CYP2C19 Supersomes, luciferin-H EGE luminescence, 30 min; AID 778; 21% of 96,000 active; P33261; inhibition, % at 5 µM;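 active = CYP2C19 inhibition above a set limit at 5 µM in the primary screen, cut at about 50% in these data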
CYP2C9 inhib – blocks human cytochrome P450 2C9; P11712; CYP2C9 Supersomes, luciferin-H conversion, luminescence; 20% of 96,000 active; inhibition, % at 5 µM;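 active = blocking of liver enzyme CYP2C9 beyond about 50% at 5 µM, limit read from the data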
sEH inh – inhibitors of human soluble epoxide hydrolase; P34913; recombinant human sEH enzymatic activity assay; inhibition, % at 2 µM; 0.34% of 91,000 active; in the data active = inhibition above about 80%
Target sequence (P34913 whole entry, looked up): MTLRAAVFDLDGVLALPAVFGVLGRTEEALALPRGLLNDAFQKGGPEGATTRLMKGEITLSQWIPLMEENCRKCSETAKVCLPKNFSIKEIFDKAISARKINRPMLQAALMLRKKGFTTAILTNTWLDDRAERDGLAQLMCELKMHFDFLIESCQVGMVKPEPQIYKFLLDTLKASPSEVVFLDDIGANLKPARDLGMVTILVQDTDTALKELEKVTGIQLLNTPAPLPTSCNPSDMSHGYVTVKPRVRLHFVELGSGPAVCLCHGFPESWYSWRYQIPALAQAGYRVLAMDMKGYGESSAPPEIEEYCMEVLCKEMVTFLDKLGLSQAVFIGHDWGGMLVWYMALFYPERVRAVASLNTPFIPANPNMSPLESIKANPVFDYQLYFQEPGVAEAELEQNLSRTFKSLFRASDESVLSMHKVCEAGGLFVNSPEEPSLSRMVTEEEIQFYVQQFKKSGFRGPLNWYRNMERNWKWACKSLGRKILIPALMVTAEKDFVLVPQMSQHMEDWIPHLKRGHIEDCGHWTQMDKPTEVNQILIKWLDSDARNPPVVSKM
CYP2C9 act – activators of human CYP2C9. 1.4% of 96,000 active. recombinant CYP2C9, luciferin-H conversion, luminescence; stronger effect = higher value; factor 1 = untreated enzyme, 0 = blocked. activation factor at 5 µM. P11712. AID 1024;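 active = activation factor of 2 or more for CYP2C9 at a 5 µM dose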
sEH act – soluble epoxide hydrolase (human) activation | P34913 | purified human sEH enzymatic activity, activator screen | activation, % at 2 µM | 0.04% of 91,000 active | AID 717; in the data active = activation above about 37%
CYP2C19 activ – increases human CYP2C19 enzyme activity; P33261; recombinant CYP2C19, luciferin-H EGE luminescence; stronger effect = higher value; 0 = fully inhibited enzyme, 1 = untreated enzyme; activation factor at 5 µM; 96,000 tested, under 10 active; AID 1025;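 active = activation factor of at least 2 at 5 µM in the primary screen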
Large screens that a line does not name were inactive. Rows were chosen to be rich in hits. Some 27% of all compounds tested hit in one or more screens of this group.

C=CCn1c(SCC(=O)NC2CCCCC2)nnc1-c1sc(N)nc1C	none
COc1cccc(C(CC(=O)NCC2CCCO2)NS(=O)(=O)c2ccc(C)cc2)c1OC (stereo not drawn)	none
O=C(NC1CCCC1)C(c1c[nH]c2ccccc12)N(C(=O)Cn1nnc(-c2ccc(Cl)cc2)n1)c1ccccc1 (stereo not drawn)	CYP2C9 inhib 67
CCC(=O)Nc1cccc(NC(=O)CSc2nnc(C(C)C)n2CC)c1	none
Cc1ccccc1CSCC(=O)c1c(N)n(CC(C)C)c(=O)n(C)c1=O	none
C=CCOC(=O)Nc1ccc(Cl)cc1NC(=O)OCC=C	CYP2C19 inhib 93, CYP2C9 inhib 65
CCOC(=O)N1CCC(Nc2nc3ccccc3n3nnnc23)CC1	CYP2C9 inhib 51 (no result: sEH inh, sEH act)
O=C(CCn1c(=S)[nH]c2ccccc2c1=O)NCC1CCCO1 (stereo not drawn)	none
CCOC(=O)c1cccnc1SCC(=O)N(CC)c1cccc(C)c1	CYP2C19 inhib 65
N#C/C(=C1/CCCCCN1)c1nnc2n1CCCCC2	none
O=C(NCc1ccc2c(c1)OCO2)c1cccc(Cl)c1	CYP2C19 inhib 98 (no result: sEH inh, sEH act)
CC(C)C(=O)Nc1nnc(CCN2CCCCC2)s1	none
CCOc1cc(-c2c(C#N)c(N)nc3c2CCCC3C)ccc1O (stereo not drawn)	none
CCCn1c(=O)c2ccccc2n2c(SCC(=O)c3cc(C)n(CCOC)c3C)nnc12	none (no result: sEH inh, sEH act)
O=C(O)COCc1nc2ccccc2[nH]1	none
Cc1ccc(C)c(NC(=O)CCn2nc(C)cc2C)c1	none (no result: sEH inh, sEH act)
COc1ccc(C(=O)NNC(=S)NC(=O)c2cc(-c3ccccc3)nc3ccccc23)cc1	none
CC(C)n1nc(C(=O)Nc2nc3ccc(S(C)(=O)=O)cc3s2)c2ccccc2c1=O	none (no result: sEH inh, sEH act)
Clc1cccc(Cl)c1Cn1cnc(=NCc2ccco2)c2[nH]cnc21	CYP2C9 inhib 77 (no result: sEH inh, sEH act)
COc1ccc(OC)c(C(=O)c2ccccc2)c1	none (no result: CYP2C19 inhib, CYP2C9 inhib, CYP2C9 act, CYP2C19 activ)
CCOC(=O)c1cccc(NC(=O)CSc2nnc(-c3cccnc3)n2CC)c1	CYP2C19 inhib 52.9, CYP2C9 inhib 63.7
Cc1[nH]c2ccccc2c1C1(O)C(=O)N(Cc2ccc3c(c2)OCO3)c2ccccc21 (stereo not drawn)	CYP2C19 inhib 82.8, CYP2C9 inhib 72.8
CC(Oc1ccc(Cl)cc1)c1ccnn1S(=O)(=O)c1ccc(Cl)cc1 (stereo not drawn)	CYP2C9 inhib 82.0
O=S(=O)(c1ccc(OCC(O)CN2CCc3ccccc3C2)cc1)N1CCOCC1 (stereo not drawn)	none
O=C(NCc1ccccc1)c1cnsn1	none
COc1ccc(C(c2nnnn2CC2CCCO2)N2CCC(C(N)=O)CC2)cc1 (stereo not drawn)	none (no result: CYP2C19 inhib, CYP2C9 inhib, CYP2C9 act, CYP2C19 activ)
Cc1cc(C)c2c(CC(=O)NCc3ccco3)coc2c1	CYP2C19 inhib 89.2
CCOC(=O)C1=C(C)NC(=O)NC1c1ccco1 (stereo not drawn)	none (no result: sEH inh, sEH act)
CCOC(=O)c1oc2ccc3c(c2c1C)C(=O)CC1(CCN(C(=O)OCC)CC1)O3	CYP2C19 inhib 52, CYP2C9 inhib 51 (no result: sEH inh, sEH act)
O=C(COC(=O)c1ccc2ccccc2n1)Nc1ncc(C(F)(F)F)cc1Cl	CYP2C19 inhib 58.3, CYP2C9 inhib 50.7
O=C(c1cccn2c(=O)c3cc(Cl)ccc3nc12)N1CCN(Cc2ccc3c(c2)OCO3)CC1	CYP2C19 inhib 87.6, CYP2C9 inhib 97.1
COC(=O)C1=C(N)Oc2cc(C)n(CCc3ccccc3)c(=O)c2C1c1cccnc1 (stereo not drawn)	CYP2C19 inhib 92, CYP2C9 inhib 85 (no result: sEH inh, sEH act)
O=C1C2ON(c3ccccc3)C(c3cccnc3)C2C(=O)N1c1ccccc1 (stereo not drawn)	none (no result: sEH inh, sEH act)
COc1ccccc1CNC(=O)c1cc2sccc2n1C	none (no result: sEH inh, sEH act)
CCOC(=O)c1oc2ccccc2c1CSc1nnnn1-c1ccccc1	none
CSc1nnc(-c2sccc2OCc2ccc(C)cc2)n1C	none
Cc1oc2cc(O)ccc2c(=O)c1Oc1ccc2ccccc2c1	CYP2C9 act 2
C=CCn1c(Cc2cccs2)nnc1SCC(=O)Nc1ccc(OC)cc1	none
CCCCN(CCCC)S(=O)(=O)c1ccc(NC(=O)Cc2cccs2)cc1	CYP2C19 inhib 66, CYP2C9 inhib 89
COc1cc(S(=O)(=O)NC(C)C)ccc1Cl	CYP2C19 inhib 53, CYP2C9 act 2.5
COc1ccc(S(=O)(=O)CCC(=O)NCCc2ccc(Cl)cc2)cc1	CYP2C19 inhib 70.6, CYP2C9 inhib 71.0
COC(=O)c1ccc(CSc2ncnc3c2nnn3-c2ccc(OC)cc2)o1	CYP2C19 inhib 52, CYP2C9 inhib 56 (no result: sEH inh, sEH act)
O=C(Cn1cc([N+](=O)[O-])cn1)N1N=C(C(F)F)CC1(O)C(F)F (stereo not drawn)	none (no result: CYP2C19 inhib, CYP2C9 inhib, CYP2C9 act, CYP2C19 activ)

Source: PubChem (several laboratories)
